Screen size: about 290,000 compounds; about 2,300 (0.79%) were called active. No stated cut-off is given here; in the data, active means inhibition above about 22%; inactive means the rest. Shown is part of a subset that was picked to be rich in actives.
Experiment: IEC-6 cell viability reduction – luminescence, cytotoxicity control for KLF5 inhibitor project, primary screen (AID 1825);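 further: 0% = plate median of test compound wells and 100% = cytotoxic reference compound wells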
Conditions: IEC-6 cytotoxicity, at 5 µM, hits give high values

SMILES	inhibition
Cc1ccc(OCCOc2cccc(/C=N/NC(N)=O)c2)cc1	3.9% (inactive)
COc1ccc(C2=NOC(C(=O)NCc3ccco3)C2)cc1OC (stereo not given)	43.3% (active)
CNC[C@H](CC1CCCCC1)NC[C@H](NCCC1CCCC1)[C@H](C)O	36.1% (active)
COc1cc2c(cc1OC)CN(C(=O)c1ccc(S(=O)(=O)N3CCCCCC3)cc1)CC2	0.2% (inactive)
COc1ccc(CNC(=O)C(C)n2nc(C)c3c(C)n(-c4ccccc4)nc3c2=O)c(OC)c1 (stereo not given)	0.3% (inactive)
CSc1ncc(Cl)c(C(=O)Nc2cc(C)ccc2C)n1	4.1% (inactive)
Cc1cc(C)n(-c2nc(C(F)(F)F)nc3ccccc23)n1	5.6% (inactive)
O=C(CSc1nnc2ccc(-c3ccncc3)nn12)N1CCCCC1	-4.1% (inactive)
Cc1cc(-c2ccc(C)c(S(=O)(=O)NCCCN(Cc3ccccc3)C(C)C)c2)on1	6.1% (inactive)
COc1cccc(NC(=O)CN(C)C(=O)c2ccccc2CCc2ccccc2)c1	-3.1% (inactive)
CN(CC(=O)O)S(=O)(=O)c1ccc2oc3ccccc3c2c1	-1.3% (inactive)
Cc1ccc(C)c(Cn2cnc3c(oc4ccccc43)c2=O)c1	19.8% (inactive)
CC(=O)NC1=NN(C(C)=O)C(C)(c2ccc(C)cc2)S1 (stereo not given)	-3.8% (inactive)
COc1ccccc1-c1nnc(NC(=O)c2cccc(N3C(=O)CCC3=O)c2)o1	-5.8% (inactive)
CCOC(=O)c1csc(CCNC(=O)c2oc3c(Cl)cc(C)cc3c2C)n1	-2.4% (inactive)
CCN1CCN(CCNC(=O)c2ccc(/C=C3/Sc4ccccc4N(Cc4cccc(C)c4)C3=O)cc2)CC1	7.2% (inactive)
O=C(Nc1cccnc1Cl)c1cc(-c2ccccc2O)on1	-3.1% (inactive)
C=Cc1ccc(C(=O)N2CCCC(CCC(=O)N3CCN(c4ccccn4)CC3)C2)cc1 (stereo not given)	-8.1% (inactive)
COc1ccccc1N1CCN(S(=O)(=O)c2ccc3c(c2)NC(=O)CS3)CC1	2.9% (inactive)
CN(c1ccccc1)S(=O)(=O)c1ccc(Cl)c(C(=O)OCC(=O)NCc2ccco2)c1	-4.1% (inactive)
NC(=O)CSc1nnc(NC(=O)c2ccc(Br)o2)s1	-5.8% (inactive)
CCN1/C(=C/c2ccc3ccc(C)cc3[n+]2CC)Sc2ccccc21	33.6% (active)
O=C(NNc1ccccn1)c1ccc(Cl)nc1	-4.7% (inactive)
COc1ccc(CCNC(=O)c2ccccc2OCc2ccccc2)cc1	-0.9% (inactive)

SMILES	inhibition
COCCN1C(=O)C(=O)/C(=C(/O)c2ccc(S(=O)(=O)N3CCOCC3)cc2)C1c1ccc(OC)c(OC)c1 (stereo not given)	5.3% (inactive)
C=C(C)Cn1c(C)cc(C)c(S(=O)(=O)c2ccccc2C)c1=O	-2.1% (inactive)
COC1=C(N2CCOCC2)C(=O)c2ccccc2C1=O	-1.6% (inactive)
O=C(COc1ccc(Cl)cc1)Nc1ccc2oc(=O)ccc2c1	-4.8% (inactive)
O=C(CNC(=O)c1cccs1)N/N=C/c1cccc(Br)c1	-5.3% (inactive)
Cc1cccc(NC(=O)c2ccc([N+](=O)[O-])o2)c1	66.2% (active)
Cc1nn2c(NCCN(C)C)c3c(nc2c1-c1ccccc1)CCC3	25% (active)
N#C/C=C/N1CCN(Cc2ccc3c(c2)OCO3)CC1	-5.9% (inactive)
COc1ccccc1Oc1ccc(N2CC(C(=O)OCC(=O)c3ccc(F)cc3)CC2=O)cc1 (stereo not given)	-7.2% (inactive)
O=C(/C=C/Sc1ncn[nH]1)c1ccc(Cl)cc1	96.3% (active)
C=CCC1(CC=C)CCCN1C(=O)c1cc(COc2ccc(-n3cncn3)cc2)on1	22.6% (active)
CCN(CC(=O)NCCCN1CCOCC1)S(=O)(=O)c1cc(Cl)ccc1Cl	0.6% (inactive)
CCC(CC)C(=O)Nc1c2c(nn1-c1ccc(C)cc1)CS(=O)(=O)C2	-3% (inactive)
Cc1ccccc1NC(=O)CSc1nc2ccc(Nc3nc(N4CCOCC4)nc(N4CCOCC4)n3)cc2s1	3.9% (inactive)
COc1ccc(S(=O)(=O)N2CCC(C(=O)NCc3ccco3)CC2)cc1C	-0.7% (inactive)
COc1cccc(OC)c1C(=O)Nc1c(C(=O)N2CCN(c3ccccn3)CC2)oc2ccccc12	0% (inactive)
Cc1ccc(S(=O)(=O)CC(=O)Nc2nnc(C)s2)cc1	-1.2% (inactive)
CCCOn1c(-n2nc(C)cc2C)nc2ccccc2c1=O	54.7% (active)
Cc1ccc(SCCC(=O)OCC(=O)Nc2ncc(Cl)cc2Cl)cc1	-3.3% (inactive)
c1ccc(-n2nnnc2-c2cccnc2)cc1	4.3% (inactive)
O=C(c1n[nH]c2c1CCC2)N1CCCC(Nc2cccc(F)c2)C1 (stereo not given)	-8.3% (inactive)
CC(C)OC(=O)CN1C(=O)C(=O)c2ccccc21	24.8% (active)
COc1ccc(CS(=O)/C(Cl)=C(/Cl)C(=O)Nc2ccc(OC)nc2)cc1 (stereo not given)	102% (active)
O=C(c1ccc(OC2CCN(Cc3ccccn3)CC2)cc1)N1CCCCCC1	-0.7% (inactive)

SMILES	inhibition
O=C(CSc1nnc(CNC(=O)c2ccc(F)cc2)o1)Nc1ccc2c(c1)OCO2	8.3% (inactive)
COc1ccc(C(=O)c2c(C)c(CCC#N)n3ccccc23)c(OC)c1	-1.3% (inactive)
Nc1nonc1-n1nnc(C(=O)N/N=C\c2ccncc2)c1CN1CCCCC1	-0.8% (inactive)
Cc1ccc(S(=O)(=O)N(C)C2(C)CCS(=O)(=O)C2)cc1 (stereo not given)	-8.7% (inactive)
CN1CCC(CN)(N2CCN(c3ccccc3)CC2)CC1	-4.9% (inactive)
COc1cccc2sc(N(CCCN(C)C)C(=O)CCS(=O)(=O)c3ccccc3)nc12	50% (active)
CC(NC(=O)Cn1cc(C(F)(F)F)cc(Cl)c1=O)c1ccccc1 (stereo not given)	4.4% (inactive)
COc1cc2c(cc1OC)CN(C(=O)c1cc(=O)c3ccccc3o1)CC2	18.2% (inactive)
O=C(CN1C(=O)C2C3C=CC(C3)C2C1=O)Nc1nc(-c2ccccn2)cs1 (stereo not given)	32.2% (active)
COc1ccccc1Nc1ncnc2c1oc1ccccc12	-0.2% (inactive)
CCC1CCCCN1C(=O)CSc1nc2c(c(=O)n1C)SC(C)C2 (stereo not given)	0% (inactive)
Cc1cc(Oc2ccc(Cl)cc2)nc(SCC(=O)c2ccccc2)n1	1.9% (inactive)
COc1ccc(NC(=O)c2cccc(NC(=O)c3ccco3)c2)c(OC)c1	4.3% (inactive)
O=C(c1cc2ccccc2s1)N1CCN(c2ccccn2)CC1	3.8% (inactive)
O=C(NCCCN1CCOCC1)c1cc(-c2cccc(O)c2)on1	-0.6% (inactive)
COc1ccc(Oc2cn[nH]c2-c2ccc(OC)cc2O)cc1	0% (inactive)
COc1cc(OC)c(OC)cc1/C=N/Nc1ncnc2c1[nH]c1ccc(C)cc12	-4.4% (inactive)
Cc1ccc(/C=C2\CCn3c2nc2cc(C(=O)O)ccc2c3=O)c(C)c1	1.8% (inactive)
COC(=O)CSc1nnc(NC(=O)CCc2ccccc2)s1	8.2% (inactive)
COc1ccccc1N(CC(=O)N/N=C(\C)c1ccccc1O)S(=O)(=O)c1ccc(C)cc1	33.8% (active)
COCCNc1ncnc2c1nc1n2CCCC1	2.4% (inactive)
COc1cccc(C(O)c2nc3ccccc3n2C)c1 (stereo not given)	-1% (inactive)
Cc1ccc(Oc2ccc3c(c2)C(=O)N(c2cccc4cccnc24)C3=O)cc1	25.8% (active)
CCN(Cc1nc2ccccc2c(=O)[nH]1)Cc1cc(=O)oc2cc(C)c(C)cc12	2% (inactive)

SMILES	inhibition
CC(=O)NC(Cc1c[nH]c2ccccc12)C(=O)NCCc1ccccc1 (stereo not given)	-0.3% (inactive)
COC(=O)C1=C(C)NC(=O)CC1c1ccccc1OC (stereo not given)	-0.1% (inactive)
Cc1ccc([N+](=O)[O-])cc1S(=O)(=O)N1CCCN(C)CC1	3.1% (inactive)
COc1cccc(CNC(=O)CCC2CCCN(C(=O)c3ccc(F)c(Cl)c3)C2)c1 (stereo not given)	1.1% (inactive)
Cc1cccc(NS(=O)(=O)c2ccc(-c3cnc(C4CC4)o3)cc2)c1	77.2% (active)
NC(=O)Cn1cc(/C=N\NS(=O)(=O)c2ccccc2)c2ccccc21	1.4% (inactive)
CCc1ccc(CN(C)C(=O)C2CCC(=O)N(Cc3cccc(OC)c3)C2)nc1 (stereo not given)	5.8% (inactive)
Cc1cc(C(C)(C)C)n2nc(C)c(-c3ccccc3)c2n1	0.2% (inactive)
CSc1ccc(/C=N\NC(=O)COc2ccc(Cl)cc2Br)cc1	7.1% (inactive)
O=C(NCCCn1ccnc1)c1cc(Br)c(Br)s1	-4.3% (inactive)
O=C(NC1(C(F)(F)F)NC(=O)N(C2CCCCC2)C1=O)c1ccco1 (stereo not given)	3.5% (inactive)
CC1CCCCN1S(=O)(=O)c1ccc(C(=O)Nc2nnc(-c3cccs3)o2)cc1 (stereo not given)	29.2% (active)
CC(C)c1cc(C(=O)N/N=C/C(Br)=C/c2ccccc2)n[nH]1	37.9% (active)
COc1ccc(N2CC(C(=O)N[C@@H](C)C(=O)N3CCCCC3)CC2=O)cc1 (stereo not given in full)	4.5% (inactive)
Cc1ccc(NS(=O)(=O)c2ccc(C)c(NC(=O)COc3ccc4ccccc4c3)c2)c(C)c1	-2% (inactive)
COc1cccc(CNC(=O)c2nnn(CC(=O)Nc3cc(Cl)ccc3C)c2N)c1	19.7% (inactive)
COc1ccccc1C(C)NC(=O)Cc1ccsc1 (stereo not given)	1.9% (inactive)
O=C(NCc1ccccc1)C(c1ccco1)N(C(=O)c1csnn1)c1ccccc1F (stereo not given)	0.2% (inactive)
Cc1[nH]n(-c2ccccc2)c(=O)c1/C=N/NC(=O)c1ccoc1C	1.8% (inactive)
CCN(CC)CCN1C(=O)C(=O)/C(=C(/O)c2cnn(-c3ccccc3)c2C)C1c1cccs1 (stereo not given)	3.3% (inactive)
CC(=O)Nc1ccc(Nc2c3ccccc3nc3ccccc23)cc1	95.3% (active)
Cc1cnc(C(=O)Oc2cccc(Cl)c2Cl)cn1	5.1% (inactive)
O=c1[nH]cnc(O)c1C(c1ccc(F)cc1)c1c(O)nc[nH]c1=O	-4.2% (inactive)

Reference: PubChem BioAssay AID1825 (The Scripps Research Institute Molecular Screening Center, 2009)
